# Values joined by “and” are separate entries in the source; they are usually repeats but may differ in a detail not shown here. Identical values can stand only once. Active and inactive are the calls of the source.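 The calls were made as follows, unless noted: active = compound raises GLP1 secretion from the human gut endocrine cells, with no numeric limit stated; inactive = the rest.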
# Assays:
# [1] = stimulators of nuclear beta-catenin in C2C12, primary screen, imaging, WNT3A-conditioned medium, mouse C2C12, NPC library (AID 1117326; in the data active = nuclear beta-catenin stimulation mostly above about 4.2%, no sharp cut-off; inactive = mostly below about 10%); conditions: stronger effect = higher value
# [2] = stimulators of insulin release from INS-1E, primary screen, cell-based, 5 mM glucose, NPC library (AID 1117329;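 active = compound raises insulin release from rat beta cells at 5 mM glucose, no numeric limit stated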); conditions: rat INS-1E insulin secretion, at 10 µM, stronger effect = higher value
# [3] = growth inhibition of GSK3B-pretreated HCT116 cells – cell-based, CellTiter-Glo, 0.2 to 20 µM (AID 1117336;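 active = compounds lowering colon cancer cell viability after pretreatment blocking the GSK3B kinase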); conditions: HCT116 viability after GSK3B inhibitor, at 20 µM, stronger effect = higher value
# [4] = inhibition of endothelial tube formation, primary screen, imaging, VEGF stimulated, CD31 staining, tube area, NPC library (AID 1117340;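 active = compound that reduces growth-factor-driven endothelial tube area in a mixed cell culture, no cutoff stated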); conditions: VEGF-stimulated ADSC/ECFC co-culture, at 10 µM, stronger effect = higher value
# [5] = glucagon-like peptide 1 release enhancers, primary assay, NCI-H716 cell line, NPC library (AID 1117341); conditions: NCI-H716 cells, at 10 µM, stronger effect = higher value
# [6] = HCT116 colon cancer cell growth inhibition, primary screen, CellTiter-Glo luminescence, NPC library (AID 1117342;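 active = compounds that lower survival of HCT116 colon cancer cells in the luminescence readout, no numeric limit stated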); conditions: at 20 µM (top of the series)
# [7] = CellTiter-Glo luminescent readout of SW480 viability loss, NPC library primary (AID 1117343;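 active = compounds that lower viability of the colon cancer cells in the luminescence readout, with no numeric limit stated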); conditions: CellTiter-Glo luminescence; at 20 µM (top of the series) unless noted
# [8] = decreased DLD-1 cellular survival, CellTiter-Glo luminescent readout, NPC compound collection, primary HTS (AID 1117346;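 active = compounds that lower survival of DLD-1 colon cancer cells in the luminescence readout, no cutoff given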); conditions: DLD-1 viability, CellTiter-Glo luminescence; at 20 µM (top of the series)
# [9] = survival rescue of mitochondrial mutant cells in low glucose, primary screen, MELAS cybrids, Rieske KO mouse fibroblasts, CellTiter-Glo (AID 1508586;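 active = mean z-score across replicates of 1.96 or higher in either the MELAS or the Rieske mutant cell line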;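 also: z relative to plate mean and SD of compound and empty wells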)
# [10] = target: NAD(+) hydrolase SARM1 (Homo sapiens) (UniProt Q6SZW1); assay: SARM1 TIR NADase inhibitors, cell lysate, NAD-Glo luminescence (AID 1508614;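 active = compound whose remaining NAD level is above about 45 nM, limit read from the data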;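 also: higher remaining NAD means stronger inhibition of SARM1 NADase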); conditions: SAM-TIR HEK293T lysate NADase, at 1 µM, stronger effect = higher value
# [11] = target: Mitogen-activated protein kinase 7 (Homo sapiens) (UniProt Q13164); assay: ERK5 transactivation activators in reporter cells, primary screen, cell-based, HTS (AID 1508626;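 active = luciferase signal above three times the same-plate solvent-only control wells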;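 also: luciferase driven by Gal4-ERK5 fusion binding five Gal4 sites before minimal TATA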); conditions: HeLa Gal4-ERK5 transactivation, 18 h, at 5 µM, stronger effect = higher value
# [12] = circadian clock period modulators, cell-based, LOPAC library, luminescence reporter (AID 2774; call rule not given here;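 also: values are relative to mean of DMSO wells on each plate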); conditions: circadian reporter cells, at 7 µM, actives lie on both sides
# [13] = hESC survival regulators, cell-based (AID 493140; call rule not given here;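 also: cells exposed to compounds for four days before counting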); conditions: human embryonic stem cell survival screen; stronger effect = higher value
# [14] = liver-stage malaria parasite growth inhibition, primary screen, cell-based, HepG2, luciferase luminescence, HepG2 viability (AID 624349; in the data active = parasite load remaining mostly below about 12%, no sharp cut-off; inactive = mostly above about 10%;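 also: 100% = mean of DMSO negative control wells on the same plate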); conditions: P. berghei liver stage in HepG2, luciferase luminescence, concentration not given here; parasite load remaining: stronger effect = lower value; viability: measured here: HepG2 viability without parasites
# [15] = phospholipid biosynthesis inhibitors in animal cells, primary screen, cell-based, LOPAC library, screen 4 (AID 1347384; call rule not given here); conditions: phospholipid biosynthesis inhibition screen, at 10 µM
# [16] = viability rescue of complex I mutant cybrids, primary screen, cell-based, galactose medium, ATP luminescence (AID 1645843;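 active = z-score of at least 1.8 in each of two replicates, scored against plate mean and spread of sample wells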;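 also: positive z means more ATP and so rescue of galactose-driven cybrid death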); conditions: complex I mutant cybrid cells, 72 h, stronger effect = higher value
# [17] = MELAS cybrid survival, CellTiter-Glo 48 h, stronger effect = higher value
# [18] = Rieske KO mouse fibroblast survival, CellTiter-Glo 72 h
# NAD(+) hydrolase SARM1 (Homo sapiens), sequence (Q6SZW1 whole entry, looked up, the tested form may be a part): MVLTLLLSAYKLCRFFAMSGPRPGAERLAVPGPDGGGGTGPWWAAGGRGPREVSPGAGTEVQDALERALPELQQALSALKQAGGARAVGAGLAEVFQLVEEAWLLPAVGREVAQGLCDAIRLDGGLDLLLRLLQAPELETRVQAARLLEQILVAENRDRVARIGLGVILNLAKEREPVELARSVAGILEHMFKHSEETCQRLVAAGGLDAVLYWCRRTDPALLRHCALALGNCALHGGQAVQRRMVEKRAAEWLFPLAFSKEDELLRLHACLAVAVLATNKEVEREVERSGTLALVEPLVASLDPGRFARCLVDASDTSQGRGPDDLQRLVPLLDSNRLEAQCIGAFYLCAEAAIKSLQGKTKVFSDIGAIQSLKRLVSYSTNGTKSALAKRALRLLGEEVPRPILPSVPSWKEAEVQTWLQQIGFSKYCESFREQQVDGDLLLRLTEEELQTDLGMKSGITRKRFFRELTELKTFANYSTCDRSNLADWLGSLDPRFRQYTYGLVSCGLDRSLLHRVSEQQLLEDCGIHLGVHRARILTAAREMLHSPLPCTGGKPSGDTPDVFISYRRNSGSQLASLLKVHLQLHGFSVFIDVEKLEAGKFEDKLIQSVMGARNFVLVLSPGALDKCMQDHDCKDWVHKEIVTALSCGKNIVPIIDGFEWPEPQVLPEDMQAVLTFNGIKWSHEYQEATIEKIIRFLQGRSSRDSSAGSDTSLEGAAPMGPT
# Mitogen-activated protein kinase 7 (Homo sapiens), sequence (Q13164 whole entry, looked up, the tested form may be a part): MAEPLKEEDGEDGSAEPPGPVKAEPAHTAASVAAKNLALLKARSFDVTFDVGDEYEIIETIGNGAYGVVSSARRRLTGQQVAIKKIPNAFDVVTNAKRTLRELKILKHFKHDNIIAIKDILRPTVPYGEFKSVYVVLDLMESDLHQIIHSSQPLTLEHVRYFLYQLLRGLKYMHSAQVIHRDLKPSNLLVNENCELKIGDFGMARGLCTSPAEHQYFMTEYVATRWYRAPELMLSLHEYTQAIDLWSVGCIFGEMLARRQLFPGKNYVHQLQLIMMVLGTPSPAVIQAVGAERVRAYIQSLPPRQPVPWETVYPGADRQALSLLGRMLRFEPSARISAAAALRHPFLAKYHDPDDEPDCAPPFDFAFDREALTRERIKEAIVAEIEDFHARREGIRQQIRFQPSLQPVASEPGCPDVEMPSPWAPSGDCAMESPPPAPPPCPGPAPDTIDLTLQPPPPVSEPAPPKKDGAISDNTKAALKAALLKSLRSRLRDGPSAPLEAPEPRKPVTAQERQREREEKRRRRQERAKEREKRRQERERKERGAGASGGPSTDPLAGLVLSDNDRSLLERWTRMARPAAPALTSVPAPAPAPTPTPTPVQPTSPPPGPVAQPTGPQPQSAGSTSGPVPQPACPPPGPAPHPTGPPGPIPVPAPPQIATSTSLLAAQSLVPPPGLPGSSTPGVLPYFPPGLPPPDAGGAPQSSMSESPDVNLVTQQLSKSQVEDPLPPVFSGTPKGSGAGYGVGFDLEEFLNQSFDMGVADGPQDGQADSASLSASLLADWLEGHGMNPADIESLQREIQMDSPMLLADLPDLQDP
Compound,nuclear beta-catenin stimulation ([1]; at 10 µM),"nuclear beta-catenin stimulation ([1]; stimulation, at 2 µM) [%]",insulin secretion stimulation [2],viability decrease [3],tube area decrease [4],GLP1 secretion stimulation [5],inhibition of viability [6],viability decrease (inhibition) [7],viability decrease (inhibition) [8],"z-score [9, 17]","z-score [9, 18]",remaining NAD [10],luciferase signal [11],period change [12],survival [13],parasite load remaining [14],viability [14],outcome [15],z-score [16]
NCCNCCNCCNCCN,-1.7% (inactive),-1.3,4.1% (inactive),-0.2% (inactive),-4.2% (inactive),-2.1% (inactive),16% (inactive),17.8% (inactive),4.2% (inactive),-0.618 (inactive),0.462,,,,,,,,
CO/N=C(\C(=O)N[C@@H]1C(=O)N2C(C(=O)O)=C(CSc3nc(=O)c(O)nn3C)CS[C@H]12)c1csc(N)n1,-1.8% (inactive),-0.3,0% (inactive),-26.6% (inactive),-1.5% (inactive),-1.7% (inactive),-9.17% (inactive),8.2% (inactive),-15.1% (inactive),,,10 nM (inactive),,,,,,,
O=C(CCCl)NCCc1ccccc1,-0.5% (inactive),0.2,1.5% (inactive),-9.9% (inactive),-1.9% (inactive),-1.9% (inactive),-2.8% (inactive),-1.5% (inactive),-7.5% (active),,,10 nM (inactive),,,,,,,
CN(C)CCOC1=Cc2ccccc2Sc2ccc(Cl)cc21,31.6% (inactive),-1,14.5% (inactive),99.3% (active),89.3% (active),-2.6% (inactive),99% (active),102% (active),97.6% (active),0.153 (inactive),0.114,,,,,,,,
CCOC(=O)[C@@](C)(N)Cc1ccc(O)c(O)c1,0.6% (inactive),-0.5,2.8% (inactive),37.5% (inactive),-1.8% (inactive),-2.3% (inactive),20% (inactive),65% (active),17.2% (inactive),-1.64 (inactive),-0.614,,92 AU (inactive),,,,,,
O=C1NCN(c2ccccc2)C12CCN(CCCC(c1ccc(F)cc1)c1ccc(F)cc1)CC2,31.6% (inactive),2.1,2.5% (inactive),99.7% (active),109% (active),-0.5% (inactive),99.6% (active),103% (active),102% (active),-1.7 (inactive) and 0.321 (inactive),0.391 and -0.284,,,-0.085 h (inactive),0.417 (inactive),45.3% (inactive) and 31.6% (inactive),89.8% and 100%,inactive,-0.995 (inactive) and -1.48 (inactive)
C[N+](C)(C)CC(O)CC(=O)[O-] (stereo unspecified),6.3% (inactive),2.6,3.9% (inactive),17.4% (inactive),0.3% (inactive),-1.8% (inactive),-0.3% (inactive),-12.1% (inactive),1.7% (inactive),,,10 nM (inactive),,,,,,,
